Experimental data from PubChem BioAssay AID463173 (ICCB-Longwood Screening Facility, Harvard Medical School, 2010).
Out of some 52,000 compounds screened, about 4,300 (8.3%) were called active. The sample holds actives, similar compounds and a random draw of the others, so the mix is not that of the screen. Rule as the data show it: active = survival mostly below about 52% (no sharp cut-off); inactive = mostly above about 56%.

Tested on: DeltatarO mutant
Experiment: growth inhibition of S. aureus wild type versus tarO mutant, primary screen, teichoic acid synthesis inhibitors, RN4220, OD600 (AID 463173)
Conditions: OD600, 18 h, hits give low values, screened at 18.75 µg/mL (by protocol)

Row | Structure (SMILES) | survival
1 | CC(C)(C)OC(=O)N1CCC(c2c(C(=O)N3CCOCC3)cnn2-c2ccccc2Cl)CC1 | 78% (inactive)
2 | CCC1CCCCN1S(=O)(=O)c1cc2c(cc1C)NC(=O)CO2 (configuration not stated) | 105% (inactive)
3 | O=C(c1ccco1)n1nc(-c2ccccc2)nc1NCc1ccccc1Cl | 96% (inactive)
4 | CCc1ccccc1NC(=O)Cn1nc(C(F)(F)F)c2c1CCC2 | 75% (inactive)
5 | CCn1c(CNC(=O)c2ccc(OC)cc2)nnc1SCC(=O)Nc1ccc(F)cc1 | 130% (inactive)
6 | COc1ccc(OCC(=O)N2CCc3ccccc3C2)cc1 | 80% (inactive)
7 | CCOC(=O)COc1ccc(C2C(C(=O)OC)=C(C)NC3=C2C(=O)c2ccccc23)cc1Cl (configuration not stated) | 119% (inactive)
8 | Cc1ccc(CNC(=O)CSC2=Nc3ccccc3C3=NC(C)C(=O)N23)cc1 (configuration not stated) | 71% (inactive)
9 | CCc1ccc(CN2C(=O)c3ccccc3C2C(=O)NC2CCCCCC2)cc1 (configuration not stated) | 75% (inactive)
10 | CCOc1ccc(NC(=O)Cn2cc(C(=O)c3ccc(C)c(C)c3)c(=O)c3cc4c(cc32)OCCO4)cc1 | 62% (inactive)
11 | Cc1ccc(Cn2c(CNC(=O)c3ccc(Cl)c([N+](=O)[O-])c3)nc3cccnc32)cc1 | 88% (inactive)
12 | O=C(CCC1N=C2c3ccccc3N=C(SCC(=O)Nc3ccccc3F)N2C1=O)NCc1cccs1 (configuration not stated) | 96% (inactive)
13 | CCOC(=O)c1cnc2c(ccc3ccccc32)c1Nc1ccccc1OC | 28% (active)
14 | Cc1ccc(-c2nc3ccccc3[nH]2)cc1NC(=O)COc1ccc(Cl)cc1Cl | 18% (active)
15 | Cc1cccc(N2CCN(S(=O)(=O)c3ccc4oc(=O)c5ncn(C)c5c4c3)CC2)c1C | 77% (inactive)
16 | Cc1cc(NC2C3CC4CC(C3)CC2C4)n2ncnc2n1 (configuration not stated) | 105% (inactive)
17 | CN(C)c1ccc(C(CNS(=O)(=O)c2ccc(F)cc2)N2CCc3ccccc32)cc1 (configuration not stated) | 32% (active)
18 | Cn1c(SCc2ccccc2)nnc1C1CCCN1CC(=O)N1CCN(c2ccc(F)cc2)CC1 (configuration not stated) | 70% (inactive)
19 | Cc1cccc(N2CCN(C(=O)c3cc4c(=O)oc5ccccc5c4s3)CC2)c1C | 66% (inactive)
20 | Cc1ccc(-c2nc3c(C)cccn3c2Nc2ccccc2C)s1 | 0% (active)
21 | CCOC(=O)c1[nH]c2c(c1Cc1ccccc1C)C(=O)CC(c1cc(OC)ccc1OC)C2 (configuration not stated) | 82% (inactive)
22 | CC1CCN(C(=O)Cn2c(=O)oc3cc(S(=O)(=O)N4CCCCC4)ccc32)CC1 | 86% (inactive)
23 | COc1cccc(C(c2sc3nc(-c4ccco4)nn3c2O)N2CCC(C)CC2)c1 (configuration not stated) | 78% (inactive)
24 | CCOC(=O)c1cnc2c(C)cc(Cl)cc2c1NCCc1ccc(OC)c(OC)c1 | 31% (active)
25 | Cc1ccccc1NC(=O)Nc1nnc(N2CCCCCC2)s1 | 94% (inactive)

Row | Structure (SMILES) | survival
26 | COc1ccc(CCNC(=O)c2nc(SCc3ccc(F)cc3)ncc2Cl)cc1OC | 46% (active)
27 | COc1cc(NC(=O)Cn2ncc3c([nH]c4ccc(C)cc43)c2=O)cc(OC)c1OC | 86% (inactive)
28 | N#C/C(=C\c1ccc(-c2cc(Cl)ccc2Cl)o1)C(=O)Nc1ccccc1C(=O)O | 37% (active)
29 | CCOC(=O)c1ccc(N2C(=O)c3[nH]nc(-c4ccc(C)cc4)c3C2c2cccc(F)c2)cc1 (configuration not stated) | 117% (inactive)
30 | O=S(=O)(CCN1CCOCC1)c1ccc(Oc2ccc(S(=O)(=O)CCN3CCOCC3)cc2)cc1 | 70% (inactive)
31 | O=C(NCCc1ccc(Cl)cc1)c1cnc2sc(N3CCOCC3)nn2c1=O | 77% (inactive)
32 | O=C(CCSCCc1ccccn1)Nc1ccc(Cl)cc1 | 47% (active)
33 | Cc1ccc2[nH]c(=O)c(CN(C(=O)c3cccc(Cl)c3)C(C)(C)C)cc2c1 | 94% (inactive)
34 | Cc1ccc(-n2nc(C)c3c(C(F)(F)F)cc(-c4cccnc4)nc32)cc1C | 42% (inactive)
35 | COc1ccc(-c2csc(C)n2)cc1 | 75% (inactive)
36 | CN1CCC(OC(=O)c2ccc(Cl)cc2Cl)CC1 | 101% (inactive)
37 | COc1cccc(/C=C2/SC(=O)N(C)C2=O)c1O | 83% (inactive)
38 | O=C(CSc1nc(-c2ccco2)cc(C(F)(F)F)n1)Nc1ccccc1 | 102% (inactive)
39 | CCOC(=O)CNC(=O)Nc1cc(C(=O)NCc2ccccc2OC)ccc1N1CCCC1 | 80% (inactive)
40 | CCOc1cc(C2c3c(oc4cc(C)cc(C)c4c3=O)C(=O)N2CCO)ccc1O (configuration not stated) | 68% (inactive)
41 | COc1ccccc1-c1noc(CCCC(=O)Nc2cc(C)ccc2C)n1 | 54% (inactive)
42 | CCc1ccc(NC(=O)C(=O)NCC(c2cccnc2)N2CCN(Cc3ccccc3)CC2)cc1 (configuration not stated) | 75% (inactive)
43 | CN1C(=O)c2ccccc2Sc2ccc(NC(=O)N3CCN(c4cccc(Cl)c4)CC3)cc21 | 87% (inactive)
44 | CCS(=O)(=O)c1nc(S(=O)(=O)c2ccc(C)cc2)c(NC)s1 | 102% (inactive)
45 | CN(CC(=O)O)Cc1nc2ccccc2[nH]1 | 103% (inactive)
46 | CC(C)OCCCNC(=O)c1ccc2c(c1)N(Cc1c(F)cccc1Cl)C(=O)c1ccccc1S2 | 76% (inactive)
47 | COC(=O)c1nnn(CC(=O)Nc2c(C)cccc2C)c1N | 87% (inactive)
48 | CCOC(=O)c1c(NC(=O)c2nc(SCC)ncc2Cl)sc(C(C)=O)c1C | 75% (inactive)
49 | O=C(O)CSc1c[nH]c2ccccc12 | 84% (inactive)
50 | Cc1ccc2ncc(C(=O)c3ccc(C)c(C)c3)c(S(=O)(=O)c3ccccc3)c2c1 | 70% (inactive)

Row | Structure (SMILES) | survival
51 | COc1cc(NC(=O)CCn2c(=O)oc3ccccc32)cc(OC)c1OC | 62% (inactive)
52 | Cc1ccc(C)c(NC(=O)c2ccc(=O)n(Cc3ccc(F)cc3)c2)c1 | 94% (inactive)
53 | COc1ccc(NC(=O)CSc2nc(C)cc(C)c2C(=O)Nc2ccccc2OC)cc1 | 51% (inactive)
54 | CCCCn1cnc2cc(NC(=O)c3cc(OC)c(OC)c(OC)c3)ccc21 | 66% (inactive)
55 | COc1ccc(OC)c(S(=O)(=O)N2CCC(n3c(C)nc4cccnc43)CC2)c1 | 73% (inactive)
56 | O=C(CSCc1nc2cccnc2n1C1CCCCC1)NCc1cccc(Br)c1 | 105% (inactive)
57 | COc1ccc(C(=O)Nc2cc(-c3nc4ncccc4o3)ccc2C)cc1Br | 40% (active)
58 | COc1ccc(OC)c(CCNc2nc3cc(OC)c(OC)cc3c3nc(-c4cccnc4)nn23)c1 | 126% (inactive)
59 | Cc1ccc(C(=O)Nc2ccc3oc(-c4ccc(C(C)(C)C)cc4)nc3c2)cc1 | 70% (inactive)
60 | Cc1cccc(OCCn2nnc3sc4c(c3c2=O)CCCC4)c1 | 65% (inactive)
61 | O=C(CN(c1cc(C(F)(F)F)ccc1Cl)S(=O)(=O)c1ccccc1)NCCc1ccccc1 | 66% (inactive)
62 | Cc1ccc(S(=O)(=O)n2nc(-c3ccccc3)nc2NCc2ccccc2Cl)cc1 | 85% (inactive)
63 | CC(=O)N1CCc2c(sc3c2c(=O)n(-c2ccccc2Cl)c(=O)n3Cc2cccc(C)c2)C1 | 74% (inactive)
64 | COc1ccc2[nH]c3c(c2c1)CCN(C(=O)c1cccc(Cl)c1)C3c1ccc(F)cc1 (configuration not stated) | 77% (inactive)
65 | O=C(CSc1ccc(-c2ccccn2)nn1)Nc1ccc(F)c(F)c1 | 27% (active)
66 | CC(C)c1noc(-c2ccccc2OCC(=O)Nc2ccccc2[N+](=O)[O-])n1 | 44% (active)
67 | COc1ccc(-n2nc(C)c3c(C(F)(F)F)cc(-c4cccnc4)nc32)cc1 | 56% (inactive)
68 | COc1ccc(-c2cc(C(=O)Nc3c(Cl)cccc3Cl)no2)cc1OC | 58% (inactive)
69 | Cc1ccc(-c2cnc(NC(=O)CCC(=O)N3CCCCC3)n2C)cc1 | 91% (inactive)
70 | CCCCSc1nnc2c(n1)OC(c1ccc(Br)s1)N(C(C)=O)c1ccccc1-2 (configuration not stated) | 47% (inactive)
71 | COc1ccc(C)cc1NC(=O)Cc1ccc(NC(=O)N2CCCCc3ccccc32)cc1 | 67% (inactive)
72 | COc1ccccc1NC(=O)c1oc2ccccc2c1NC(=O)C1CCCCC1 | 43% (active)
73 | COc1ccc(C(=O)N2CC(=O)Nc3ccc(C)cc3C2c2ccccc2)cc1OC (configuration not stated) | 61% (inactive)
74 | Cc1ccc(OCc2cc(=O)n3cc(C)sc3n2)c(C)c1 | 59% (inactive)
75 | CC(C)c1ccc(NC2=NCC(=O)N2Cc2ccccc2)cc1 | 87% (inactive)

Row | Structure (SMILES) | survival
76 | Fc1ccc(-c2noc3ncnc(NCc4ccc(Cl)cc4)c23)cc1 | 84% (inactive)
77 | CCCC(O)c1nc2ccccc2n1CCCCOc1ccc(OC)cc1 (configuration not stated) | 52% (inactive)
78 | CCc1ccc(NC(=O)CC2C(=O)N(c3ccccc3)C(=O)N2C(C)C)cc1 (configuration not stated) | -5% (active)
79 | CCOc1cc(CNC(=O)c2ccc3c(c2)NC(=O)C2CCCCN32)cc(OCC)c1OCC (configuration not stated) | 107% (inactive)
80 | Cc1ccc(Cn2c(CN3CCN(c4cccc(Cl)c4)CC3)nc3c2c(=O)n(C)c(=O)n3C)cc1 | 107% (inactive)
81 | CCOc1ccc(-c2cn3c(n2)sc2cc(C(=O)NCCCN4CCCCC4)ccc23)cc1 | -1% (active)
82 | COc1ccccc1-c1nc(SCC(=O)c2ccc(Cl)cc2)n[nH]1 | 175% (inactive)
83 | COc1cc(CN(C(=O)c2ccc(Cl)cc2)C2CCS(=O)(=O)C2)cc(OC)c1OC (configuration not stated) | 69% (inactive)
84 | Cc1nn(CC(=O)NCc2ccco2)c(=O)c2nn(-c3ccccc3)c(C)c12 | 92% (inactive)
85 | Cc1ccc(NC(=O)Cn2c(=O)n(CCCCCC(=O)NCc3ccc(F)cc3)c(=O)c3sccc32)c(C)c1 | 66% (inactive)
86 | COC(=O)c1ccccc1NC(=O)Cn1c(CCC(=O)O)ccc1-c1cccs1 | 54% (inactive)
87 | Cc1ccc2nc(N(Cc3cccnc3)C(=O)c3cccs3)sc2c1 | 71% (inactive)
88 | Cc1cc(C)cc(NC(=O)C2CCN(c3nc4ccccc4nc3C(F)(F)F)CC2)c1 | 93% (inactive)
89 | CCc1cc(C(=O)OC)c(NC(=O)CC2SC(=NC)N(C)C2=O)s1 (configuration not stated) | 106% (inactive)
90 | CCN(CC)c1ccc(NC(=O)c2sc3nc4c(cc3c2N)CN(C)CC4)cc1 | 181% (inactive)
91 | CCOc1cccc(C(=O)Nc2ccc3oc(-c4ccc(C(C)(C)C)cc4)nc3c2)c1 | 46% (active)
92 | COc1ccccc1-c1noc(-c2ccc(NCCc3ccccc3)c([N+](=O)[O-])c2)n1 | 37% (active)
93 | CCN(CC)S(=O)(=O)c1nnc(NC(=O)COc2ccccc2Cl)s1 | 95% (inactive)
94 | COc1ccc(-c2ccc(CCC(=O)O)n2-c2ccccc2O)cc1 | 124% (inactive)
95 | O=C(NCCn1cc(SCc2ccccc2Cl)c2ccccc21)c1cccs1 | 57% (inactive)
96 | CCc1ccc(-c2nc3ccc(Br)cc3c(C(=O)O)c2C)s1 | 39% (active)
97 | Cc1cccc(Cn2c(=O)n(-c3cc(C)cc(C)c3)c(=O)c3oc4ccccc4c32)c1 | 71% (inactive)
